Measurements taken from PubChem BioAssay.
Active and inactive are the calls of the source.

Assays:
Albumin (Bos taurus) = Albumin (Bos taurus) (UniProt P02769); assay: compounds binding labelled BSA control protein – biochemical, small-molecule microarray, Alexa647 label, 635/667 nm fluorescence, artefact control for SMM control protein annotation, profiling panel (AID 1118); conditions: BSA-A647 binding, fluorescence 635 nm, higher = more signal;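 further: score merges 667 nm emission intensity and signal-to-noise per printed compound spot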
[1] = probe aXIP binding to arrayed compounds – biochemical, NeuroSMM set, 635/667 nm fluorescence, primary screen (AID 1119); conditions: small-molecule microarray, higher = more signal, called active from +8 up or from −8 down;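 further: probe is the protein aXip251-270 applied at 1 µg/mL to compound-printed slides; binding of probe to printed compounds measured as 667 nm fluorescence plus signal to noise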
[2] = probe aNOTCH3 binding on compound microarray – biochemical, small-molecule microarray, 635/667 nm fluorescence, primary screen (AID 1120); conditions: higher = more signal;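 further: probe is a biotin-tagged antibody raised against NOTCH3 rather than NOTCH3 protein; score merges spot fluorescence near 667 nm with spot signal to noise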
[3] = probe aNOTCH2 binding on compound microarray – biochemical, small-molecule microarray, 635/667 nm fluorescence, primary screen (AID 1121); conditions: higher = more signal;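 further: score merges feature fluorescence read at 667 nm with its signal to noise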
[4] = biological target: Carbonic anhydrase 2 (Homo sapiens) (UniProt P00918); assay: compounds binding carbonic anhydrase 2 – biochemical, small-molecule microarray, Alexa647-labelled CAII, profiling panel (AID 1122); conditions: CAII-A647 binding fluorescence, higher = more signal
[5] = COS7 lysate on small-molecule microarray, probe aHis, 635 nm (AID 1123); conditions: COS7 cell lysate, fluorescence, higher = more signal;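 further: z-score combines 667nm fluorescence intensity with signal-to-noise per printed compound spot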
[6] = probe aLAP1 signal on lysate-treated microarray – cell lysate, small-molecule microarray, COS7 lysate, primary screen (AID 1124); conditions: probe aLAP1, fluorescence, higher = more signal;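 further: lysate comes from COS7 cells expressing LAP1 and is applied at 0.3 µg/mL; score merges spot fluorescence near 667 nm with signal-to-noise over triplicate slides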
Sam68 (KHDRBS1) = assay: compounds binding KHDRBS1 protein – biochemical, small-molecule microarray, 635 nm fluorescence, primary screen (AID 1125); conditions: higher = more signal;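 further: score merges 667 nm channel intensity with signal to noise over triplicate slides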
[7] = system: Chordin-like protein 2 (CHRDL2); assay: compounds binding chordin-like 2 – biochemical, small-molecule microarray, 635 nm fluorescence, primary screen (AID 1126); conditions: fluorescence 635 nm, higher = more signal;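 further: printed compound slides probed with Chrdl2 protein at 4 µg/mL for 1 h at 4 C; score merges 667 nm emission intensity with signal to noise over three replicate slides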
[8] = biological target: Concanavalin-A (Canavalia ensiformis) (UniProt P02866); assay: compounds binding concanavalin A lectin – biochemical, small-molecule microarray, Alexa647 label, 635 nm, artefact control for SMM control protein annotation, primary screen (AID 1127); conditions: ConA-A647 binding fluorescence, higher = more signal;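 further: z combines 667 nm emission intensity with signal-to-noise across three replicate slides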
[9] = compounds binding Alexa647 anti-His antibody – biochemical, small-molecule microarray, 635 nm fluorescence, artefact control for SMM control protein annotation, primary screen (AID 1128); conditions: higher = more signal;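 further: score merges feature fluorescence with signal-to-noise for each printed compound spot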
[10] = system: Human papillomavirus type 1a E7 protein (residues 1-88); assay: HPV1a E7 small-molecule binders, primary screen, biochemical, small-molecule microarray, residues 1-88, 635 nm (AID 1129); conditions: small-molecule microarray binding, fluorescence 635 nm; higher = more signal
[11] = biological target: Focal adhesion kinase 1 (Homo sapiens) (UniProt Q05397); assay: PTK2 protein binding on printed compound slides – biochemical, small-molecule microarray, 635/667 nm fluorescence, BSA, DTT, primary screen (AID 1130); conditions: 635 nm fluorescence, higher = more signal;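 further: composite of spot emission at 667 nm and signal to noise over triplicate slides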
[12] = system: Fibrinogen (Alexa647-labelled); assay: Alexa647-fibrinogen binding to printed small molecules – biochemical, small-molecule microarray, 635/667 nm fluorescence, artefact control for SMM control-protein annotation, profiling panel (AID 1131); conditions: fibrinogen-A647 binding fluorescence, higher = more signal;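 further: z-score merges 667 nm fluorescence with per-spot signal-to-noise over triplicate slides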
[13] = biological target: Follistatin (Homo sapiens) (UniProt P19883); assay: FST protein binding to printed compounds – biochemical, small-molecule microarray, 635/667 nm fluorescence, primary screen (AID 1132); conditions: 635 nm fluorescence, higher = more signal
[14] = biological target: Fibroblast growth factor 2 (Homo sapiens) (UniProt P09038); assay: basic fibroblast growth factor binding to printed compounds – biochemical, small-molecule microarray, 635/667 nm fluorescence, primary screen (AID 1133); conditions: FGF2, fluorescence 635/667, higher = more signal
[15] = JC-1 mitochondrial potential readout, lung cancer cells – cell-based, A549, JC-1 fluorescence, basal, 24 h, 100 nL, profiling panel (AID 1138); conditions: higher = more signal;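 further: A549 lung adenocarcinoma cells under basal conditions with no added stimulus; test concentration not given here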
Lefty1 = Lefty1 protein binding to printed compounds – biochemical, small-molecule microarray, 635/667 nm fluorescence, primary screen (AID 1139); conditions: fluorescence 635/667, higher = more signal
[16] = system: wheat germ agglutinin (Triticum aestivum), Alexa647-labelled; assay: Alexa647-WGA lectin binding to printed small molecules – biochemical, small-molecule microarray, 635/667 nm fluorescence, artefact control for SMM control-protein annotation, profiling panel (AID 1140); conditions: WGA-A647 binding, 635 nm fluorescence, higher = more signal;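 further: score merges 667 nm feature emission with signal to noise over triplicate slides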
[17] = biological target: Luciferin 4-monooxygenase (Photinus pyralis) (UniProt P08659); assay: inhibition of purified Photinus pyralis luciferase – biochemical, luminescence, purified enzyme, 2006 set, primary screen (AID 1141); conditions: purified firefly luciferase, SteadyGlo luminescence, 30 min; higher = more signal, called active from +8 up or from −8 down;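 further: cell-free assay with purified firefly luciferase at 100 ng per well in PBS; test concentration not given here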
Chain of Luciferin 4-monooxygenase (Photinus pyralis) (P08659 whole entry, looked up): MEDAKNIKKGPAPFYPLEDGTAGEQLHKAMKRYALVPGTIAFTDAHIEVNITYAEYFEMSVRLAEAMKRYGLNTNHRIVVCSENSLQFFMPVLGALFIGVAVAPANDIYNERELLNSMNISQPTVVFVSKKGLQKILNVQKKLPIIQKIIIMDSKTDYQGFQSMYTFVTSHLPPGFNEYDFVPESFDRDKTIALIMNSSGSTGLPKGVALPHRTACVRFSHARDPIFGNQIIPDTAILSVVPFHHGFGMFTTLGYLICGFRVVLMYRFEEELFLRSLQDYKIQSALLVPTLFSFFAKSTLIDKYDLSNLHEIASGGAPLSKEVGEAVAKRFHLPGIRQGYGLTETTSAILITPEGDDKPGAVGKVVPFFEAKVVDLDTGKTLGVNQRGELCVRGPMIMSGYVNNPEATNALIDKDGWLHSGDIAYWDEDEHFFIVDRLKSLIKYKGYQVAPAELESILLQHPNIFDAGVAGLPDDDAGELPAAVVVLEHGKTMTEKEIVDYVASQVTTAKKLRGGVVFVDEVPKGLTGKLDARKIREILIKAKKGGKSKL

Chain of Focal adhesion kinase 1 (Homo sapiens) (Q05397 whole entry, looked up): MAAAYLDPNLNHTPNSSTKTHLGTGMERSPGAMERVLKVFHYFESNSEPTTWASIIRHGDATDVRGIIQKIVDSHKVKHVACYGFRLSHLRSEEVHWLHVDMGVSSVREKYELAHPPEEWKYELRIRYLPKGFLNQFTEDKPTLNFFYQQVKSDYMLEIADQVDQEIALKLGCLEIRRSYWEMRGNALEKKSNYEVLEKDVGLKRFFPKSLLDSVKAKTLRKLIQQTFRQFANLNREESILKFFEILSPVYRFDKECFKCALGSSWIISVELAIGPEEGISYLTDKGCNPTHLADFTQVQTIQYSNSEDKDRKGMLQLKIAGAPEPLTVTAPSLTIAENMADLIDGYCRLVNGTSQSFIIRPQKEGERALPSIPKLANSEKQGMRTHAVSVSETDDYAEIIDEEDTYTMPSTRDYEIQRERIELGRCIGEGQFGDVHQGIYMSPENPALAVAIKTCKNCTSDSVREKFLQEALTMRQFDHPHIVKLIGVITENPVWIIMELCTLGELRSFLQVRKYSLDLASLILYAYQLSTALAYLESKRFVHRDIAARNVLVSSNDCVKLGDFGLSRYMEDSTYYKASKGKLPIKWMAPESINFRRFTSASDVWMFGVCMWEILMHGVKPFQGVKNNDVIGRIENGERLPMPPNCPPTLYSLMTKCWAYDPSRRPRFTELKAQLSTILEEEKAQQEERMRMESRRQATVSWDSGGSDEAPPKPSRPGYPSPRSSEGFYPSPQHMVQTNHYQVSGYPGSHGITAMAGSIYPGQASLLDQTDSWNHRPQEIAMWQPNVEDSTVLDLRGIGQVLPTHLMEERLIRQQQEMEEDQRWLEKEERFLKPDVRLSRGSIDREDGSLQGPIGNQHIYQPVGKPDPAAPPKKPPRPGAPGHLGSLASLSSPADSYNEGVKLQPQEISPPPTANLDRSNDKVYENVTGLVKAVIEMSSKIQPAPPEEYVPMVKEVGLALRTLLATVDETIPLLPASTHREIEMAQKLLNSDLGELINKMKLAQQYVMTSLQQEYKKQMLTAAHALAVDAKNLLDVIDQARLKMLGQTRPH
Chain of Follistatin (Homo sapiens) (P19883 whole entry, looked up): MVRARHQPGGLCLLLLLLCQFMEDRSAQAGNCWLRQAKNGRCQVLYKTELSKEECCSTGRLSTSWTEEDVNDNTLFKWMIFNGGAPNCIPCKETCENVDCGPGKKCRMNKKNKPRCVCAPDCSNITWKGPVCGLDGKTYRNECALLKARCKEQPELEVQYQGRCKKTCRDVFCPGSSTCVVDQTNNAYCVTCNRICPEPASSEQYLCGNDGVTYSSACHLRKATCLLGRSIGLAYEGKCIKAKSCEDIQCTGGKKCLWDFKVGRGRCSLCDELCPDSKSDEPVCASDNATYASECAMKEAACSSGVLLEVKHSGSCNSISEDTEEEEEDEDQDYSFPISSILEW
Chain of Fibroblast growth factor 2 (Homo sapiens) (P09038 whole entry, looked up): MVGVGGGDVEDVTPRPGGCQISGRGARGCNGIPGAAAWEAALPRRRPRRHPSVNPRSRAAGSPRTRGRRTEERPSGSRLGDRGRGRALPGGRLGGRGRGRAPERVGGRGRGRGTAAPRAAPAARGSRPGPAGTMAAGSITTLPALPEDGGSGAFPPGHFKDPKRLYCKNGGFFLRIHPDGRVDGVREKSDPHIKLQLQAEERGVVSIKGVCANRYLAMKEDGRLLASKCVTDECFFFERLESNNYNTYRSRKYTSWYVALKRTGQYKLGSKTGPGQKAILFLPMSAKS
Chain of Albumin (Bos taurus) (P02769 whole entry, looked up): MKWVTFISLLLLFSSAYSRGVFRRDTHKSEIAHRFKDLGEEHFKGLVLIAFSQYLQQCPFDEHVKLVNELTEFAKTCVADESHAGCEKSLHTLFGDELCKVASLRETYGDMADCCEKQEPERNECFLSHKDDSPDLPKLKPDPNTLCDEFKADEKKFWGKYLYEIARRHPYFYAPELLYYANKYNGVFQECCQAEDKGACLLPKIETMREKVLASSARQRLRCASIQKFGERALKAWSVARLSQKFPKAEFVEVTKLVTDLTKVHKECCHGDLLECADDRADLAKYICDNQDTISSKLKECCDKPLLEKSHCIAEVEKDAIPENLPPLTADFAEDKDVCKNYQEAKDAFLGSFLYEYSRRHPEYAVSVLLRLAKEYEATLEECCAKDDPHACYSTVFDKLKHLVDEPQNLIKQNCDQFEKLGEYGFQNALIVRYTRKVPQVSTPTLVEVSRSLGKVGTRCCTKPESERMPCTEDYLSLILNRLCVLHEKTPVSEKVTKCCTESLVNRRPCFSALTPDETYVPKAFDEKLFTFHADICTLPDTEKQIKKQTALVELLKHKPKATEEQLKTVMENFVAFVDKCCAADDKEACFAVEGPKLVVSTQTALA
Chain of Concanavalin-A (Canavalia ensiformis) (P02866 whole entry, looked up): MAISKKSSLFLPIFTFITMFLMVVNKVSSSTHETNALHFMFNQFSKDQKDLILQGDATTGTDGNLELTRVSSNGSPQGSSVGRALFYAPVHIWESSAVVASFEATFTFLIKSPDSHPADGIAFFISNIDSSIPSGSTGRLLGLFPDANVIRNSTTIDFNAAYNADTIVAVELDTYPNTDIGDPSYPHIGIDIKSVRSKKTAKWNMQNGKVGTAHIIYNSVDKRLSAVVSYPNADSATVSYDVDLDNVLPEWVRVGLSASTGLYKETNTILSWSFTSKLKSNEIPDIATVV

SMILES	composite z-score (Albumin (Bos taurus))	composite Z-score [1]	composite z-score [2]	composite z-score [3]	composite z-score [4]	composite z-score [5]	composite z-score [6]	composite z-score (Sam68 (KHDRBS1))	composite z-score [7]	composite z-score [8]	composite z-score [9]	composite z-score [10]	composite z-score [11]	composite z-score [12]	composite z-score [13]	composite z-score [14]	z-score [15]	composite z-score (Lefty1)	composite z-score [16]	z-score [17]
COCCOC(=O)N1C(=O)[C@@]2(c3cc(C#CC4=CCCCC4)ccc31)[C@H](c1ccc(OCCO)cc1)N1[C@H](c3ccccc3)[C@H](c3ccccc3)OC(=O)[C@H]1[C@@H]2C(=O)NC[C@H](O)c1ccccc1	-0.298	0.193 (inactive)	0.164	0.0629	0.326	1.22	0.875	1.31	1.41	1.12	0.392	1.16	0.499	0.295	1.48	1.82	-1.4	1.65	-0.127	-2.06 (inactive)
COCCOC(=O)N1C(=O)[C@@]2(c3cc(C#CC4=CCCCC4)ccc31)[C@H](c1ccc(OCCO)cc1)N1[C@H](c3ccccc3)[C@H](c3ccccc3)OC(=O)[C@H]1[C@@H]2C(=O)N1CCN(c2ncccn2)CC1	0.737	-0.648 (inactive)	0.0596	-0.158	0.425	0.477	0.677	1.31	0.48	0.713	0.433	1.15	0.067	0.574	1.29	0.692	-1.27	0.853	0.5	-2.01 (inactive)
COC(=O)c1ccc([C@H](NC(=O)c2ccco2)[C@]2(C)C[C@H]2C2CCCCC2)cc1	0.678	0.0201 (inactive)	0.0179	-0.0391	-0.227	1.43	-0.164	-0.552	-1.17	0.208	-0.162	-0.678	-0.59	-0.293	-0.633	-1.11	-0.573	-1.58	0.638	1.34 (inactive)
O=C1OCCC=C[C@H]2OC34C=CCN(Cn5nnc6ccccc65)C(=O)[C@H]3N(CCCCCCO)C(=O)[C@@H]4C12 (stereo not given in full)	-0.587	0.688 (inactive)	-0.429	-0.0532	0.875	-0.591	0.755	-0.365	-1.31	-0.718	-0.832	-0.48	-0.235	-0.907	-1.29	-1.24	0.324	-1.28	-1.07	-0.718 (inactive)
COCCCNC(=O)[C@@]1(Cc2ccccc2N=[N+]=[N-])N=C(c2ccc(OCCCO)cc2)O[C@H]1c1ccccc1	0.533	0.93 (inactive)	0.0749	0.0202	0.35	1.99	1.25	1.04	0.099	0.79	2.18	1.21	0.854	0.776	1.46	1.03	0.624	0.256	0.759	-0.97 (inactive)
C=CCC(OC(C)=O)[C@@H]1[C@@H](N(Cc2cc3ccccc3o2)C(=O)c2ccc(C)cc2)c2cc(OCCCO)ccc2N1C(=O)Cc1ccc(OC)cc1 (stereo not given in full)	-0.204	0.264 (inactive)	-0.176	-0.0811	-0.119	0.59	0.128	0.0262	0.172	0.217	0.0464	-0.454	0.0903	0.0839	0.924	0.158	1.33	-0.0083	0.273	-1.37 (inactive)
O=C1C=C(c2ccccc2)C(=O)c2ccc([C@H]3Oc4ccccc4S(=O)(=O)N4CCC[C@@H]34)cc21	-0.878	0.159 (inactive)	-0.185	-0.161	-0.48	-0.811	-0.534	-1.05	0.594	-0.388	-0.398	-0.315	-0.29	-0.506	0.428	-0.0096	-1.69	0.203	-0.0704	-2.04 (inactive)
[N-]=[N+]=Nc1ccccc1C[C@]1(C(=O)N2CCOCC2)N=C(c2ccc(OCCCO)cc2)O[C@H]1c1ccccc1	0.806	0.339 (inactive)	-0.0902	-0.204	0.627	1.99	0.221	1.36	0.764	1.15	2.06	1.21	0.3	0.905	1.42	1.81	2.81	0.435	1.2	-2.31 (inactive)
CN(C)C(=O)[C@@]1(CCS(=O)(=O)c2ccccc2)N=C(c2ccc(OCCCO)cc2)O[C@H]1c1ccccc1	1.02	1.19 (inactive)	0.413	-0.115	0.646	2.15	0.862	1.16	-0.98	0.761	2.36	1.23	0.365	0.983	1.02	-0.663	0.635	-0.502	1.18	-0.525 (inactive)
C=CCNC(=O)[C@@H]1[C@H]2C(=O)O[C@H](c3ccccc3)[C@H](c3ccccc3)N2[C@H](c2ccc(O)cc2)[C@@]12C(=O)N(C(=O)OCCOC)c1ccc(C#CC3(O)CCCCCC3)cc12	-0.632	-0.245 (inactive)	-0.416	-0.153	-0.742	-0.642	-0.547	-0.669	-2.57	-0.533	-0.461	-1.32	-0.365	-2.02	-1.01	-1.93	0.426	-0.624	-0.556	0.779 (inactive)
